In PubChem BioAssay:
The source made the active and inactive calls. How the calls were made is not given here.

Assay: inhibition of Brca1/Bard1 split-luciferase complementation, confirmation, counter-screen for Mdm2/MdmX interaction inhibitor project, luminescence, single concentration (AID 504668)
Conditions: Brca1/Bard1 bimolecular luciferase complementation counterscreen, at 8 µM, hits give high values
In the case of `CC(=O)Nc1nc(C)c(-c2csc(Nc3cccc([N+](=O)[O-])c3)n2)s1`, the inhibition is reported as 35.6% (active).
With `COc1cc([C@@H]2c3cc4c(cc3[C@@H](O[C@@H]3O[C@@H]5CO[C@@H](C)O[C@H]5[C@H](O)[C@H]3O)[C@H]3COC(=O)[C@H]23)OCO4)cc(OC)c1O` the inhibition was 31.6% (active).
With `CCOC(=O)c1cnc(-n2nc(C)cc2C)nc1NC1CCCCC1` the inhibition was 30.1% (active).
In the case of `O=C1c2ccccc2NC(c2ccc(-c3ccc(Br)cc3)o2)N1O` (stereo not given), the inhibition is reported as 31% (active).
With `CCCN(CCC)CCNC(=O)C1CCN(Cc2nc(-c3ccc(Cl)cc3)oc2C)CC1` the inhibition was 30.3% (active).
With `COc1ccccc1-n1c(-c2ccccc2)c[n+]2c1CCc1ccccc1-2` the inhibition was 29% (active).
In the case of `CCOc1ccc2nc(NC3=NC(c4ccc(OC)cc4)CC(=O)N3)nc(C)c2c1` (stereo not given), the inhibition is reported as 30.6% (active).
For `COc1ccc(C)cc1Nc1n[n+](-c2ccccc2)c(-c2c(OC)ccc3ccccc23)s1`, the inhibition was 29% (active).
In the case of `CC1=NN(c2nc(-c3ccc(C)cc3)cs2)C(=O)C1N=Nc1ccccc1O` (stereo not given), the inhibition is reported as 32.5% (active).
With `O=C(NCCCO)c1c(O)c2cccc3c2n(c1=O)CCC3` the inhibition was 24.6% (active).
In the case of `Cc1ccccc1-c1nc(CN2CCC(C(=O)NCCCN3CC(C)CC(C)C3)CC2)c(C)o1` (stereo not given), the inhibition is reported as 25.7% (active).
With `Oc1c(Cl)cc(Cl)c(Cl)c1Cc1c(O)c(Cl)cc(Cl)c1Cl` the inhibition was 26.8% (active).
With `CCN1CCN(c2ccc(Nc3ccnc4ccccc34)cc2)CC1` the inhibition was 29.8% (active).
With `O=C1[C@H]2[C@@H](c3ccc(F)cc3)N3C(=O)N(c4ccc(Br)cc4)C(=O)[C@@]3(Cc3ccc(Cl)cc3)[C@H]2C(=O)N1C1CCCCC1` the inhibition was 27.8% (active).
With `Cc1cccc(NC(=S)N(CCCN2CCCC2)Cc2cccn2Cc2ccc(Cl)cc2)c1` the inhibition was 23.4% (active).
For `CC(C)(C)c1cc(NCCCn2ccnc2)n2ncc(-c3ccc(Cl)cc3)c2n1`, the inhibition was 34.9% (active).
With `Cc1ccc(-c2csc(=Nc3cccnc3)n2CCCn2ccnc2)cc1C` the inhibition was 24.3% (active).
With `O=C(NC(Cc1c[nH]c2ccccc12)C(=O)Nc1ccc(OC(F)(F)F)cc1)c1cccs1` (stereo not given) the inhibition was 25.7% (active).
In the case of `O=C(COc1ccc(F)cc1Cl)Nc1nc(-c2ccccn2)cs1`, the inhibition is reported as 33.8% (active).
For `COc1ccc(-c2cc(C(=O)NNC3=NCCC3)c3c(C)nn(-c4ccccc4)c3n2)cc1`, the inhibition was 34.3% (active).
For `CC(C)(C)c1cc(C(=O)N/N=C/c2ccccc2O)n(-c2ccccc2)n1`, the inhibition was 28.9% (active).
With `C=C1C(=O)C=C[C@]2(C)C[C@@H]3OC(=O)[C@](C)(O)[C@H]3C[C@@H]12` the inhibition was 25.4% (active).
For `Cc1ccc(N=c2c([N+](=O)[O-])nn(-c3ccc4c(c3)OCCO4)n2O)cc1F`, the inhibition was 23.7% (active).
For `COc1ccc(-n2c(C)c([N+](=O)[O-])c3ccc(O)c(CN4CCCCC4)c32)cc1`, the inhibition was 28.9% (active).
With `CN1CCN(C(=O)CCCN2C(=O)/C(=C/c3ccccc3)SC2=S)CC1` the inhibition was 30.5% (active).
In the case of `CCOc1ccccc1CNC(=O)C1CCCN(c2nnc(C)c3c(C)n(-c4ccccc4)nc23)C1` (stereo not given), the inhibition is reported as 33.6% (active).
In the case of `S=C(NNc1ccc2ccccc2c1)NC1CCCCC1`, the inhibition is reported as 34.4% (active).
For `CCCCCCCCCCOC(=O)Cn1c(COc2cccc(C)c2)[n+](C)c2ccccc21`, the inhibition was 24.9% (active).
With `Cc1ccc2cccc(NS(=O)(=O)c3ccccc3)c2n1` the inhibition was 23.1% (active).
With `Cc1cccc(NS(=O)(=O)c2ccc(C)c(C(=O)OCC(=O)Nc3cc(C)on3)c2)c1` the inhibition was 32.1% (active).
In the case of `Cc1cccc(/C=N/NC(=O)Cc2ccc(Cl)cc2)c1O`, the inhibition is reported as 29.9% (active).
With `COc1cc(/C=C/c2ccc3cccc(O)c3n2)cc(OC)c1OC` the inhibition was 27.2% (active).
In the case of `Cc1cccn2c(=O)c3cc(C(=O)NCCN4CCOCC4)c(=N)n(Cc4ccc(F)cc4)c3nc12`, the inhibition is reported as 34.8% (active).
For `COc1ccc(NC(=O)Nc2cccc3c2O[C@H](CN(C)Cc2ccc(-c4ccccc4)cc2)[C@@H](C)CN([C@H](C)CO)C3=O)cc1`, the inhibition was 31% (active).
With `O=C(NNc1c2ccccc2nc2ccccc12)C(O)c1ccccc1` (stereo not given) the inhibition was 34.4% (active).
With `COc1ccccc1[C@@]1(C)ON(c2ccccc2C(F)(F)F)C1=O` the inhibition was 31.6% (active).
For `O=C(N/N=C/c1ccc(O)cc1O)c1ccc(CN2C(=O)c3cccc4cccc2c34)cc1`, the inhibition was 29.2% (active).
With `Cn1c(C(=O)NCc2cccs2)cc2oc3ccccc3c21` the inhibition was 27.7% (active).
For `O=C(N/N=C/c1cc([N+](=O)[O-])ccc1N1CCNCC1)c1ccc([N+](=O)[O-])cc1`, the inhibition was 32.1% (active).
With `Oc1c(C(c2ccc(Cl)cc2)N2CCCC2)cc(Cl)c2cccnc12` (stereo not given) the inhibition was 32.9% (active).
